“And” between values parts separate entries of the source, which are not always exact repeats. Equal values may be shown once. Inconclusive results are not listed. Values without a mark were called inactive. The source made the active and inactive calls. Calls follow the shape of the dose curve; as a rule, active = well fitted cell-killing curve with a large enough effect; inconclusive = small, poorly fitted or top-dose-only effect; inactive = flat fitted curve, though single readings scatter.
Assay: qHTS of pediatric cancer cell lines to identify multiple opportunities for drug repurposing: Primary screen for TC32 cells (AID 1347089); also: nearly all actives have a fitted effect of over 60% in size
Details: TC32 Ewing sarcoma viability, CellTiter-Glo luminescence, 48 h; series mostly up to 45.8 µM; activity change, negative = cytotoxic: at the top concentration
Excerpt: Drug repurposing or repositioning has been offered as a strategy for drug development in oncology programs. This approach has special potential for childhood cancers and other rare or orphan diseases, where the expected return on new drug development has been a disincentive to pharmaceuticals.
In this project we exploit the poly-pharmacology of drugs to discover new indications via phenotypic screening of a panel of 19 well-characterized cell lines derived from solid tumors seen in children and adolescents. The goal is to identify approved drugs with previously unrecognized anticancer properties that has the potential to reveal new mechanisms and biological processes involved in carcinogenesis or drug resistance. We employed a titration-based paradigm (quantitative high-throughput screening or qHTS), where all compounds were tested at multiple concentrations for their effect on cell viability. Concentration-response curves (CRCs) were derived directly from the primary screen, and both potency and efficacy values were used to identify compounds with robust bioactivity profiles. We screened the NIH Chemical Genomics Center (NCGC) Pharmaceutical Collection (NPC) and Mechanism Interrogation Plate (MIPE) small molecule collections of approved and investigational compounds against these cell lines; and measured metabolically active cells after 48 hours of compound treatment as a proxy for cell viability.
Assay Submitter: Nathalia J. Martinez, National Center for Advancing Translational Sciences, National Institutes of Health, Rockville, MD, USA; email: natalia.martinez@nih.gov
[1] Shen, M et al. Quantitative high-throughput phenotypic screening of pediatric cancer cell lines identifies multiple opportunities for drug repurposing. Oncotarget 2017 Dec 19;9(4):4758-4772. PMID 29435139.
The cells were obtained from University of North Carolina (UNC), Pediatric Preclinical Testing Program (PPT), and Coriell Institute (CI).
qHTS cell viability assay:
Cells were assayed in growth media at a density of 500-1,000 cells/well. Five microliters of cells were dispensed into 1,536-well, white, solid-bottom, TC-treated plates (Greiner Bio One) using a multidrop dispenser and incubated at 37 degrees C, 5% CO2, under a humidified atmosphere for 5 hours. Twenty-three nanoliters of compounds and controls (neutral control DMSO or positive control bortezomib at final concentration of 2.3 uM) were subsequently transferred by Kalypsys pintool. For primary screens, the MIPE collection was tested at 11-point dilutions (final concentrations range from 0.78 nM to 46 µM) and the NPC collection at 8-point dilutions (final concentrations range from 0.59 nM to 46 µM). Compounds tested in follow-up screens were assayed at 11-point dilutions. Cells were incubated for 48 hours, followed by addition of 3 uL of CellTiter-Glo (Promega). After a 15min incubation at room temperature, samples were analyzed for luminescence intensity using a ViewLux High-throughput CCD imager equipped with clear filters.
% is scaled to controls: 0 for no effect and ±100 for the full control effect; potency is read from the fitted curve at half-maximal effect.

**Q.** Which “activity change, negative = cytotoxic” value does the source give for `CNC[C@@H](O)[C@@H](O)[C@H](O)[C@H](O)CO` here?
**A.** 11.8%

**Q.** For `Nc1ccc(S(N)(=O)=O)cc1`, which Potency is on record?
**A.** inactive

**Q.** For `COC(=O)C1=C(C)NC(C)=C(C(=O)OCCCN2CCC(c3ccccc3)(c3ccccc3)CC2)C1c1cccc([N+](=O)[O-])c1` (stereo not given), which “activity change, negative = cytotoxic” value is on record?
**A.** 10.4%

**Q.** For `Clc1ccc(C(Cn2ccnc2)OCc2ccc(Sc3ccccc3)cc2)c(Cl)c1` (stereo not given), which Potency is on record?
**A.** inactive

**Q.** Which “activity change, negative = cytotoxic” value does the source give for `Oc1ccc2ccccc2c1SSc1c(O)ccc2ccccc12` here?
**A.** 2.54%

**Q.** For `O=C1c2c(O)cc(O)cc2OC(c2ccc(O)c(O)c2)C1O` (stereo not given), which “activity change, negative = cytotoxic” value is on record?
**A.** 17.2%

**Q.** With `Nc1cc(C(Cl)=C(Cl)Cl)c(S(N)(=O)=O)cc1S(N)(=O)=O` as the compound, how does the Potency read?
**A.** inactive

**Q.** For `O=P(O)(O)C(O)(Cn1ccnc1)P(=O)(O)O`, which “activity change, negative = cytotoxic” value is on record?
**A.** 3.26% [at 16 µM]

**Q.** Which Potency does the source give for `C=C(c1ccc(C(=O)O)cc1)c1cc2c(cc1C)C(C)(C)CCC2(C)C` here?
**A.** inactive

**Q.** For `COc1cc2nc(N3CCN(C(=O)C4CCCO4)CC3)nc(N)c2cc1OC` (stereo not given), which Potency is on record?
**A.** inactive

**Q.** With `COc1cc(Nc2c(C#N)cnc3cc(OCCCN4CCN(C)CC4)c(OC)cc23)c(Cl)cc1Cl` as the compound, how does the Potency read?
**A.** 23.6 µM (active)

**Q.** With `O=C(O)c1cc(=O)c2c(OCC(O)COc3cccc4oc(C(=O)O)cc(=O)c34)cccc2o1` as the compound, how does the Potency read?
**A.** inactive

**Q.** For `CC(C)[N+]1(C)[C@@H]2CC[C@H]1CC(OC(=O)C(CO)c1ccccc1)C2` (stereo not given in full), which “activity change, negative = cytotoxic” value is on record?
**A.** 3.44%

**Q.** Which Potency does the source give for `Cc1nc(-c2ccc(OCC(C)C)c(C#N)c2)sc1C(=O)O` here?
**A.** inactive

**Q.** For `Cc1cccc(C)c1OCC(=O)N[C@@H](Cc1ccccc1)[C@@H](O)C[C@H](Cc1ccccc1)NC(=O)[C@H](C(C)C)N1CCCNC1=O`, which Potency is on record?
**A.** inactive

**Q.** With `O=C1NC(=O)C(c2ccccc2[N+](=O)[O-])=C1Nc1ccc(O)c(Cl)c1` as the compound, how does the “activity change, negative = cytotoxic” value read?
**A.** -0.239%

**Q.** Which “activity change, negative = cytotoxic” value does the source give for `NC(=NCc1ccccc1)NC(=O)c1nc(Cl)c(N)nc1N` here?
**A.** 18.2%

**Q.** Which Potency does the source give for `C=CCc1cc(OC)c(O)c(C(=O)NCCO)c1` here?
**A.** inactive

**Q.** For `O=C(O)c1cccc(-c2noc(-c3ccccc3F)n2)c1`, which Potency is on record?
**A.** inactive

**Q.** With `CCCCc1ccc2nc(NC(=O)OC)[nH]c2c1` as the compound, how does the Potency read?
**A.** 117 nM (active) and 47 nM (active)

**Q.** Which “activity change, negative = cytotoxic” value does the source give for `CCCS(=O)c1ccc2nc(NC(=O)OC)[nH]c2c1` (stereo not given) here?
**A.** -7.38%

**Q.** Which Potency does the source give for `Cc1cccc(CN2CCN(C(c3ccccc3)c3ccc(Cl)cc3)CC2)c1` (stereo not given) here?
**A.** inactive

**Q.** With `O=c1oc2cc(O)ccc2s1` as the compound, how does the “activity change, negative = cytotoxic” value read?
**A.** -7.4%

**Q.** With `C[C@H](Cn1cnc2c(N)ncnc21)OCP(=O)(O)O` as the compound, how does the “activity change, negative = cytotoxic” value read?
**A.** 12.8%

**Q.** Which “activity change, negative = cytotoxic” value does the source give for `CCOC(=O)C(C)Oc1cccc2c(=O)n(CC(=O)Nc3ccc4c(c3)OCCO4)ccc12` (stereo not given) here?
**A.** 14.5%

**Q.** For `Cc1cccc(C#Cc2ccccc2)n1`, which “activity change, negative = cytotoxic” value is on record?
**A.** 0.988%

**Q.** For `COc1cc2c(cc1OC)C1CC(=O)C(CC(C)C)CN1CC2` (stereo not given), which “activity change, negative = cytotoxic” value is on record?
**A.** 11.3%

**Q.** For `COc1ccc(C2(C#N)CCC(C(=O)O)CC2)cc1OC1CCCC1` (stereo not given), which “activity change, negative = cytotoxic” value is on record?
**A.** 12.4%

**Q.** Which Potency does the source give for `Cc1ccc(NC(=O)c2ccc(CN3CCN(C)CC3)cc2)cc1Nc1nccc(-c2cccnc2)n1` here?
**A.** inactive

**Q.** For `Cc1cccc(-c2[nH]ncc2-c2ccc3ncccc3n2)n1`, which “activity change, negative = cytotoxic” value is on record?
**A.** 7.47%

**Q.** For `C[Se]CCC(N)C(=O)O` (stereo not given), which “activity change, negative = cytotoxic” value is on record?
**A.** 1.83% [at 92.2 µM]

**Q.** With `COc1c2occc2cc2ccc(=O)oc12` as the compound, how does the Potency read?
**A.** inactive

**Q.** With `CC(=O)Nc1ccc(O)cc1` as the compound, how does the Potency read?
**A.** inactive

**Q.** For `CC(C)C[C@H](NC(=O)[C@H](Cc1ccccc1)NC(=O)c1cnccn1)B(O)O`, which Potency is on record?
**A.** 0.0836 µM (active)

**Q.** With `Cc1cc(=O)c2c(O)c3c(O)cc(=O)c4c3c3c(cc(O)c1c23)C(C)(C)C=4O` as the compound, how does the Potency read?
**A.** inactive

**Q.** With `COC1=C(OC)C(=O)C(CCCCCCCCCCO)=C(C)C1=O` as the compound, how does the “activity change, negative = cytotoxic” value read?
**A.** 4.16%

**Q.** Which Potency does the source give for `Cc1ncc([N+](=O)[O-])n1CC(C)O` (stereo not given) here?
**A.** inactive

**Q.** With `C[C@@H](c1ncncc1F)[C@](O)(Cn1cncn1)c1ccc(F)cc1F` as the compound, how does the “activity change, negative = cytotoxic” value read?
**A.** -0.385%

**Q.** For `C[C@]12CCC(=O)C=C1CC[C@@H]1[C@H]2[C@@H](O)C[C@@]2(C)[C@H]1CC[C@]2(O)C(=O)CO`, which “activity change, negative = cytotoxic” value is on record?
**A.** 13.3%

**Q.** With `Cc1cc(Cl)ccc1OCCCC(=O)NO` as the compound, how does the Potency read?
**A.** 5.23 µM (active)

Source: PubChem BioAssay (NCATS)
